# Rows were chosen to be rich in hits. Some 6.9% of all compounds tested hit in one or more screens of this group.
# MCF10A rerep = inducers of DNA re-replication in MCF 10A breast cells; MCF 10A DNA re-replication, Hoechst nuclear intensity, 48 h; Potency, µM (highest dose often 46.1 µM), for inactives: at the top dose activity, positive = re-replication, usual class: activators; actives 2.9% (n = 350,000); note: potency is the fitted concentration of half-maximal effect; % of control where 0% means no effect; nearly all actives have a fitted effect of over 50% in size
# SW480 rereplic = induces DNA re-replication in SW480 colon adenocarcinoma cells; SW480 DNA re-replication, Hoechst DNA content imaging, 48 h; actives 1.8% (n = 340,000); Potency, µM (series often up to 46.1 µM), for inactives: at the highest dose re-replication activation, most hits filed as activators; note: potency is the fitted concentration of half-maximal effect; % of control where 0% means no effect; nearly all actives have a fitted effect of over 55% in size
#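 First, 250 cells per well were seeded. Next, compound or vehicle (23 nL) was pinned in, plates sat 48 hr at 37 C. Finally Hoechst was added for 40 min before fluorescence scanning.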
# Vif-APOBEC3F blk = Vif-A3F binding inhibition; Potency, µM (top dose mostly 46.1 µM), for the others: top-dose activity, negative = active; actives 0.2% (n = 390,000); HeLa A3F-eYFP + Vif (tagged APOBEC3F with the HIV-1 protein that degrades it), YFP fluorescence increase; note: potency is the fitted concentration of half-maximal effect; % of control where 0% means no effect; nearly all actives have a fitted effect of over 65% in size
#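 HeLa cells stably expressing A3F-eYFP plus Vif, plated and incubated overnight at 37 deg C, then exposed to compounds overnight at 37 deg C. Blocked degradation read as raised yellow fluorescence (Ex 488/Em 500-530).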
# Vif-APOBEC3G blk = inhibitors of Vif-APOBEC3G interaction | Q9HC16 | HeLa A3G-eYFP + Vif (tagged APOBEC3G with the HIV-1 protein that degrades it), YFP fluorescence, overnight | Potency, µM (doses to about 46.1 µM), without a hit: at the highest dose activity, negative = active, actives largely listed as inhibitors | actives 0.076% (n = 410,000); note: potency is the fitted concentration of half-maximal effect; % is set by controls: 0 for no effect and ±100 for the full control effect; nearly all actives have a fitted effect of over 60% in size
# Target sequence (Q9HC16 whole entry, looked up): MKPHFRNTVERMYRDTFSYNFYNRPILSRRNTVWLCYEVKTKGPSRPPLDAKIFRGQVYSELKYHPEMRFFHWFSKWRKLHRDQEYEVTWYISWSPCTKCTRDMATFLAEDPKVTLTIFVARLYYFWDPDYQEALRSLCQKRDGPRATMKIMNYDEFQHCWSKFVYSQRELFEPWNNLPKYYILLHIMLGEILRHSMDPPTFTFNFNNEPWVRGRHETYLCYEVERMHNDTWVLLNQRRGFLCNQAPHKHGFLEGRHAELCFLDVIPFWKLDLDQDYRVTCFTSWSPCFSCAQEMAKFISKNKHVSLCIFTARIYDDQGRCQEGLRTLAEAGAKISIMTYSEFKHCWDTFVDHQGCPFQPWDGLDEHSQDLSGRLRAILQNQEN
#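 Read-out is eYFP fluorescence (Ex 488/Em 500-530) from Vif-expressing HeLa A3G-eYFP cells; more signal means A3G escaped Vif-mediated degradation. Cells plated overnight, compound pinned in, incubated overnight at 37 deg C.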
# IL1B secr inh = inhibitors of inflammasome signaling (IL-1 beta secretion) | actives 4.7% (n = 360,000) | activity change, % at 57.5 µM | THP-1 LPS/ATP IL-1B secretion, AlphaLISA, 16 h; stronger effect = lower value; in the data active = activity change below about -50%; inconclusive = mostly about -30% to -49%; note: % is set by controls: 0 for no effect and ±100 for the full control effect
#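 THP-1 cells pretreated 1 hr with compounds (up to 57.5 uM final), then stimulated with LPS (250 ng/mL final) plus ATP (1.25 mM final); secreted IL-1B measured by AlphaLISA after 16 hr, decreased signal indicating inhibition.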
# Giardia killer = kills Giardia lamblia. Giardia lamblia trophozoite viability. activity change, % at 7.66 µM, hits read low. actives 0.15% (n = 340,000); in the data active = activity change below about -80%; inconclusive = between about -30% and that limit;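 note: parasites exposed to compound for two days anaerobically before the ATP read; % is set by controls: 0 for no effect and ±100 for the full control effect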
#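 Media and compound were dispensed first, then trophozoites at 100 cells/well; plates sat 48 hrs at 37 deg C without oxygen before ATP luminescence reagent was added and read after 15-30 min at room temperature.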
# Numbers without * were called inactive; ? = inconclusive; . = no result shown. Unless noted, calls come from the whole dose curve; as a rule, active = well fitted curve in the direction sought with a large enough effect; inconclusive = small, poorly fitted or top-dose-only effect, or another doubt; inactive = no such curve, though single readings can be large; an effect the other way counts as inactive or inconclusive.
SMILES,MCF10A rerep,SW480 rereplic,Vif-APOBEC3F blk,Vif-APOBEC3G blk,IL1B secr inh,Giardia killer
Cc1cc(NC(=O)/C=C/c2ccc(Cl)cc2)no1,9%,6.5µM*,1%,0%,-6,13
OCCCn1c(CCNc2nc(-c3ccc(F)cc3)cs2)nc2cc(C(F)(F)F)ccc21,?,-12%,3%,-15%,-69*,34
OCC(O)C[n+]1cccc(Br)c1 (configuration not stated),.,.,.,3%,.,.
CCCCNC1C(CC)C(CCC)C(C#N)(C#N)C1(C#N)C#N (configuration not stated),21µM*,?,-8%,-25%,-118*,-2
Fc1cccc(-c2cc3nc4c(c(NCc5ccco5)n3n2)CCCC4)c1,9%,5%,-11%,-2%,-92*,4
Cc1cc(C)nc(SCC(=O)Nc2ncc(C(F)(F)F)cc2Cl)n1,13%,1%,9%,-1%,32,-15
CC1CCCN(c2ncnc3c2cnn3-c2ccc(Cl)cc2)C1 (configuration not stated),14%,-3%,-3%,-2%,52,?
Cc1ccccc1Nc1ccc(S(=O)(=O)N2CCOCC2)cc1[N+](=O)[O-],?,1%,4%,-8%,?,-2
COc1ccc(N2CC(NC(=O)c3cccs3)CC2=O)cc1OC (configuration not stated),.,.,-9%,1%,.,.
NNc1nc2cccnc2n(CCNc2ncc(C(F)(F)F)cc2Cl)c1=O,21µM*,1%,-6%,0%,0,7
Nc1ccc2nc(SCc3ccccc3F)sc2c1,21µM*,5%,-14%,-6%,-1,-3
CCCOC(=O)c1cccc(Nc2nc(CCC)cc(=O)[nH]2)c1,.,.,-7%,-1%,.,.
CCOc1ccc(S(=O)(=O)N2CC(=O)Nc3ccccc32)cc1C#N,4%,-4%,0%,-10%,5,6
C=C1CCC2C(C)(C)[C@H](O)CC[C@@]2(C)[C@@H]1COc1cc(=O)oc2ccccc12 (some centres not stated),?,-3%,-10%,-5%,-13,-9
O=C(O)COc1ccc(/C=C/C(=O)c2ccc(C3CCCCC3)cc2)cc1,?,?,0%,-29%,-101*,?
COc1ccc(C=NNC(=S)NN=Cc2ccc(OC)c(OC)c2)cc1OC,?,?,0%,4%,-17,0
CN1CCN(CCOc2ccc(-c3ccccc3)cc2)CC1,?,?,3%,2%,-59*,-17
CC(C)c1ccc(/C=C(\C#N)c2nc(-c3ccc(O)cc3)cs2)cc1,.,.,-4%,-20%,.,.
COc1ccc(C2=Nn3c(nnc3-c3ccccc3F)SC2)cc1OCC1CC1,?,18µM*,-12%,?,.,11
CCOc1ccc(/C=C2/C(=O)N(c3ccc(OC)cc3)C(=S)N2CC(=O)OC)cc1OCC,23%,-30%,-26%,1%,29,19
CN1CCN(C2=C(NS(=O)(=O)c3ccccc3)C(=O)c3ccccc3C2=O)CC1,0%,29%,1%,0%,5,-1
O=C1OCCN1C(=O)[C@H]1[C@H](c2ccc([N+](=O)[O-])cc2)C(c2ccccc2)=NN1c1ccc(Br)cc1,-45%,-24%,0%,-1%,-27,7
Cc1ccc(-c2ccc(C3C(C#N)=C(N)Oc4n[nH]c(C)c43)o2)cc1 (configuration not stated),23µM*,?,-15%,-11%,2,-1
CC(C)(C)NC(=O)NC(=O)COC(=O)Cc1c(Cl)cccc1Cl,?,1%,-12%,-9%,-54*,27
COc1ccc(N/N=C(\C=N\O)C(=O)c2ccc(OC)cc2)cc1,6.5µM*,?,-22%,?,17,-17
CCOc1ccc(-n2nc3c(SCCN4CCCC4)nnc(C)c3c2C)cc1,?,1%,?,?,-97*,-6
COCCNC(=O)CCn1c(=O)c2cc(OC)c(OC)cc2n(CC(=O)Nc2ccc(Cl)cc2F)c1=O,.,.,1%,-1%,.,.

# Screening results deposited in PubChem by National Center for Advancing Translational Sciences (NCATS).
